In PubChem BioAssay:
For some assays here: Potency and affinity values are given separately. The source made the active and inactive calls.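 Rule for the calls, unless noted: active = calcium signal ratio cut to more than 3 SD under the fully stimulated control mean yet still positive, in both repeats and the primary screen; inactive = the rest.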

Columns and labels:
[1] = system: TRPC4 beta (transient receptor potential cation channel C4), mouse; test: activators of mouse TRPC4 channel, confirmation, cell-based, Fluo4 calcium, HEK293 TRPC4beta/mu-opioid, duplicates, 10 µM (AID 2426;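 active = fluorescence ratio normalized to control raised more than 50% in primary screen plus both repeat runs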;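 for activation: percent rise of integrated ratio over buffer wells lacking compound which define 0%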); conditions: Fluo4 calcium fluorescence, at 10 µM; hits give high values
[2] = system: transient receptor potential cation channel C4 beta (TRPC4), mouse; test: activators of mouse TRPC4 channel, confirmation, cell-based, second round, Fluo4, HEK293 TRPC4beta/mu-opioid, 1 µM (AID 2461;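 active = primary screen active and over 50% activation in each of two duplicate runs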;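 for activation: 0% = wells without test compound as baseline of integrated fluorescence ratio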); conditions: Fluo4 calcium fluorescence, at 1 µM; hits give high values
[3] = system: TRPC4 (transient receptor potential cation channel C4 beta), mouse; test: positive allosteric modulators of mouse TRPC4, confirmation, cell-based, second round, Fluo-4, HEK293 TRPC4beta/mu-opioid, 1 µM (AID 2554;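 active = primary screen hit whose fluorescence ratio, in both repeats, exceeds the weak agonist control mean by 3 SD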); conditions: DAMGO EC20, Fluo-4 calcium flux, at 1 µM; hits give high values
[4] = system: TRPC4 beta (transient receptor potential cation channel C4), mouse; test: positive allosteric modulators of mouse TRPC4, confirmation, cell-based, Fluo-4, HEK293 TRPC4beta/mu-opioid (AID 2555;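 active = primary screen hit whose calcium fluorescence ratio, in both repeats, exceeds the weak agonist control mean by 3 SD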); conditions: DAMGO EC20, Fluo-4 calcium flux, at 10 µM; hits give high values
[5] = molecular target: Short transient receptor potential channel 4 (Mus musculus) (UniProt Q9QUQ5); test: inhibitors of mouse TRPC4 channel, confirmation, cell-based, Fluo4, HEK293 TRPC4beta/mu-opioid (AID 2636;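 active = calcium signal cut by more than 3 SD below the full-agonist control yet still positive, in both repeats and the earlier primary screen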); conditions: DAMGO, Fluo4 calcium flux, at 10 µM; hits give high values
Chain of Short transient receptor potential channel 4 (Mus musculus) (Q9QUQ5 whole entry, looked up): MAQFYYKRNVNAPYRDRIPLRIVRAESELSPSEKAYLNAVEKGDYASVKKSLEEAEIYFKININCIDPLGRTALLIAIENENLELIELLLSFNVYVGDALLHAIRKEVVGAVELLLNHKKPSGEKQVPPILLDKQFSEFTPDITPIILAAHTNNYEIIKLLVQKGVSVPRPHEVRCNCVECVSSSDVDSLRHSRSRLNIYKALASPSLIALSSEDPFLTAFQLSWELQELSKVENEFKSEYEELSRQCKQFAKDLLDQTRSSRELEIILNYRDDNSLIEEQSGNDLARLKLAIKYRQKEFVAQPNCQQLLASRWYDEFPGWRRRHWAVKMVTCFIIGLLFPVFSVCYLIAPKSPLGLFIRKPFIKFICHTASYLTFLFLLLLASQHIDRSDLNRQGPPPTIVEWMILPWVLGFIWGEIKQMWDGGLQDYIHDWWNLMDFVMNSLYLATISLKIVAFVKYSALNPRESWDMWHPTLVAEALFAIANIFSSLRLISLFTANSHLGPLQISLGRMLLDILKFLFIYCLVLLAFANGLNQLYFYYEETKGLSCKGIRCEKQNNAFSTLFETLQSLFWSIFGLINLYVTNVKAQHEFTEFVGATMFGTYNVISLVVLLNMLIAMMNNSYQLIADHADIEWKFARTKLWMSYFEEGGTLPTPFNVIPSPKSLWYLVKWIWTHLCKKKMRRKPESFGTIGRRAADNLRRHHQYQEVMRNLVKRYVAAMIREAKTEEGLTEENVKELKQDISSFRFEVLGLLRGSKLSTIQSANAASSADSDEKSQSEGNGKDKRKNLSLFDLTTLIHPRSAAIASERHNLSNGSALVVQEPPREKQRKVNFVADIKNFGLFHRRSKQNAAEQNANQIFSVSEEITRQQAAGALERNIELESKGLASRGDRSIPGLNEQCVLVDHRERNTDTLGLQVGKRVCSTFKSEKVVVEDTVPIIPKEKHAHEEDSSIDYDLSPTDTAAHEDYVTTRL

[6] = molecular target: Short transient receptor potential channel 4 (Mus musculus) (UniProt Q9QUQ5); test: inhibitors of mouse TRPC4 channel, confirmation, cell-based, second round, Fluo4, HEK293 TRPC4beta/mu-opioid, 1 µM (AID 2637); conditions: Fluo4 calcium flux, DAMGO, at 1 µM; hits give high values
[7] = molecular target: Short transient receptor potential channel 4 (Mus musculus) (UniProt Q9QUQ5); test: TRPC4 positive allosteric modulators, dose response, cell-based, HEK293 TRPC4/mu-opioid, Fluo-4 calcium, EC20 DAMGO (AID 434941;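 active = earlier screen potentiator hit that boosts the TRPC4 ion channel at some dose, with a dose response; inactive = no potentiation, no dose response, or not a prior hit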;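 note: calcium entry triggered by an EC20 dose of DAMGO at the co-expressed mu-opioid receptor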)
[8] = molecular target: Short transient receptor potential channel 4 (Mus musculus) (UniProt Q9QUQ5); test: mouse TRPC4 channel inhibitors, dose response, cell-based, HEK293 TRPC4/mu-opioid, Fluo-4 calcium (AID 434942;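 active = primary screen inhibitor hit that blocks the TRPC4 channel at some tested dose, yielding a dose curve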)
[9] = molecular target: Short transient receptor potential channel 6 (Mus musculus) (UniProt Q61143); test: inhibition of mouse TRPC6 channel, confirmation, selectivity assay for TRPC4 inhibitor project, cell-based, HEK293, membrane potential dye, duplicate (AID 434948;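 active = active in primary screen and both duplicates, each dropping signal beyond three positive-control SD with fluorescence still positive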); conditions: HEK293 TRPC6, membrane potential dye fluorescence, at 10 µM, stimulated with maximal-effect acetylcholine; hits give high values
Chain of Short transient receptor potential channel 6 (Mus musculus) (Q61143 whole entry, looked up): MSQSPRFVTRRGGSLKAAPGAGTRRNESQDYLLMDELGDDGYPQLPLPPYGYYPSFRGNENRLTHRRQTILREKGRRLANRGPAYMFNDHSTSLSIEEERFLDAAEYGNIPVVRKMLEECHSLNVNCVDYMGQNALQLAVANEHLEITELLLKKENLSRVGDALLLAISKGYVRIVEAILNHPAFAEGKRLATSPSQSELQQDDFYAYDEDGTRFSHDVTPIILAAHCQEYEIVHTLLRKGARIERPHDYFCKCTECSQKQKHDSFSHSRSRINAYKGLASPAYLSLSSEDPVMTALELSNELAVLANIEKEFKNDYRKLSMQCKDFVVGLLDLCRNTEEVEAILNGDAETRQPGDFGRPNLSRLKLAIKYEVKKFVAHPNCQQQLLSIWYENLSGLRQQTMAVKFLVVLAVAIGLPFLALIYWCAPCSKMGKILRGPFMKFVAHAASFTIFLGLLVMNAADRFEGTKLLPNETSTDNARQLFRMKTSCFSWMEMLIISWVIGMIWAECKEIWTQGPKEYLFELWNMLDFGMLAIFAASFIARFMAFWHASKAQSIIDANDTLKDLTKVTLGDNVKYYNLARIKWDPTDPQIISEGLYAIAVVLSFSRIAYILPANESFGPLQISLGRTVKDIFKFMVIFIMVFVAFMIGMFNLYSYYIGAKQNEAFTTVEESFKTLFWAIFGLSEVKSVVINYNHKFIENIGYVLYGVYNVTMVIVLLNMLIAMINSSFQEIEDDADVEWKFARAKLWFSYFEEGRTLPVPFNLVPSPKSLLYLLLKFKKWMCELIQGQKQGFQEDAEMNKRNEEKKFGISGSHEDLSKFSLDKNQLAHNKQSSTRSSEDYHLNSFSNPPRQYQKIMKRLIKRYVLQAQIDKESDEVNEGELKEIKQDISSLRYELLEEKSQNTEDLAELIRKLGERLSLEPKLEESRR

[10] = molecular target: Short transient receptor potential channel 6 (Mus musculus) (UniProt Q61143); test: activation of mouse TRPC6 channel, confirmation, selectivity assay for TRPC4 activator project, cell-based, HEK293, membrane potential dye, duplicate (AID 434950;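 active = membrane potential signal rise above negative control mean plus 3 SD in both duplicates, also active in the earlier TRPC4 screen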;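 for activation: 0% = buffer only wells and 100% = acetylcholine maximal-effect wells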); conditions: HEK293 TRPC6, membrane potential fluorescence, at 10 µM; hits give high values
[11] = molecular target: Short transient receptor potential channel 6 (Mus musculus) (UniProt Q61143); test: TRPC6 potentiation by TRPC4 potentiator hits, confirmation, selectivity assay for TRPC4 potentiator project, HEK293 cells, membrane potential dye, duplicate (AID 434952;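 active = compound raising the membrane signal above positive-control mean plus 3 SD in both repeats, and a primary screen hit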); conditions: HEK293 TRPC6, membrane potential dye fluorescence, at 10 µM, maximal acetylcholine added after compound; hits give high values
[12] = molecular target: Short transient receptor potential channel 4 (Mus musculus) (UniProt Q9QUQ5); test: calcium flux activators in TRPC4/5HT1a cells, counter-screen for TRPC4 activator project, cell-based, second counter screen, HEK293 TRPC4/5HT1a, Fluo-4 (AID 434977;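 active = calcium signal rise above buffer-control mean plus 5 SD in both duplicates, and also a hit in the primary screen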;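 for activation: plate controls were assay buffer for no effect and maximal serotonin response for full effect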); conditions: Fluo-4 calcium flux, at 10 µM; hits give high values
[13] = calcium flux inhibitors in TRPC4/5HT1a cells, confirmation, counter-screen for TRPC4 inhibitor project, cell-based, second counter screen, HEK293 TRPC4/5HT1a, Fluo-4 (AID 434978;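 active = primary screen active whose calcium signal fell more than 3 SD beyond the full-serotonin control mean in both duplicate plates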;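 note: serotonin given first at submaximal then at maximal dose after compound preincubation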); conditions: Fluo-4 calcium flux, at 10 µM, serotonin added to trigger calcium flux; hits give high values
[14] = system: TRPC4 (mouse), co-expressed with 5HT1a in HEK293; test: calcium flux potentiators in TRPC4/5HT1a cells, confirmation, counter-screen for TRPC4 potentiator project, cell-based, second counter screen, HEK293 TRPC4/5HT1a, Fluo-4 (AID 434979;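 active = signal rise over 3 SD above mean of control wells given weak agonist, in both repeats and first screen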); conditions: Fluo-4 calcium flux, at 10 µM, serotonin added at its EC20 dose; hits give high values
[15] = calcium flux activation in mu-opioid HEK293 cells, confirmation, counter-screen for TRPC4 activator project, cell-based, HEK293 mu-opioid receptor line (AID 449723;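 active = hit in primary screen, with calcium signal over 5 SD above buffer well mean in both duplicates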;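 note: counter screen cells carry the mu-opioid receptor alone and lack TRPC4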); conditions: Fluo-4 calcium fluorescence, at 10 µM; hits give high values
[16] = calcium flux enhancement in mu-opioid HEK293 cells, confirmation, counter-screen for TRPC4 allosteric potentiator project, cell-based, HEK293 mu-opioid receptor line (AID 449724;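 active = calcium signal rise more than 3 SD above the low-dose agonist control mean, in both duplicate plates and the primary screen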); conditions: Fluo-4 calcium flux, at 10 µM, compound added before EC20 DAMGO stimulus; hits give high values

Cc1ccccc1NC(=S)NCC(c1cccnc1)N(C)C (configuration not stated)
inactive: outcome [3] | outcome [4] | outcome [5] | outcome [6] | outcome [7] | outcome [8] | outcome [9] | outcome [11] | outcome [12] | outcome [13] | outcome [14] | outcome [15] | outcome [16]
active: activation [1] 112% | activation [2] 111% | activation [10] 32%

O=C(O)C1C2C=CC(C2)C1C(=O)NC1CCN(Cc2ccccc2)CC1 (configuration not stated)
inactive: outcome [2] | outcome [3] | outcome [4] | outcome [5] | outcome [6] | outcome [7] | outcome [8] | outcome [9] | outcome [11] | outcome [13] | outcome [14] | outcome [15] | outcome [16]
active: activation [1] 155% | activation [10] 32% | activation [12] 44.3%

Cc1ccc(NC(=S)NC2CC3CCC(C2)N3Cc2ccco2)c(C)c1 (configuration not stated)
active: activation [1] 116% | activation [12] 25.9%
inactive: outcome [2] | outcome [3] | outcome [4] | outcome [5] | outcome [6] | outcome [7] | outcome [8] | outcome [9] | outcome [10] | outcome [11] | outcome [13] | outcome [14] | outcome [15] | outcome [16]

Cc1cc(N2CCN(C)CC2)ccc1NC(=O)c1ccc(-c2ccc(Cl)cc2)o1
inactive: outcome [1] | outcome [2] | outcome [3] | outcome [4] | outcome [5] | outcome [6] | outcome [7] | outcome [8] | outcome [9] | outcome [10] | outcome [11] | outcome [12] | outcome [13] | outcome [14] | outcome [15] | outcome [16]

COCCn1nnnc1C(c1cc2ccc(OC)cc2[nH]c1=O)N1CCN(C2CCCCC2)CC1 (configuration not stated)
active: activation [1] 133% | activation [10] 37.5% | activation [12] 13.6%
inactive: outcome [2] | outcome [3] | outcome [4] | outcome [5] | outcome [6] | outcome [7] | outcome [8] | outcome [9] | outcome [11] | outcome [13] | outcome [14] | outcome [15] | outcome [16]

CC(C)Cc1ccc(CN2CCCC(NC(=O)CCn3cnnn3)C2)cc1 (configuration not stated)
inactive: outcome [2] | outcome [3] | outcome [4] | outcome [5] | outcome [6] | outcome [7] | outcome [8] | outcome [9] | outcome [10] | outcome [11] | outcome [13] | outcome [14] | outcome [15] | outcome [16]
active: activation [1] 111% | activation [12] 27.9%

Cc1ccccc1C(=O)NNC(=S)NC(=O)c1cccs1
inactive: outcome [2] | outcome [3] | outcome [4] | outcome [5] | outcome [6] | outcome [7] | outcome [8] | outcome [9] | outcome [10] | outcome [11] | outcome [13] | outcome [14] | outcome [16]
active: activation [1] 139% | activation [12] 109% | activation [15] 30.1%

CCOc1ccc(S(=O)(=O)Nc2cccc(C(=O)NCC(c3ccccc3)N(C)C)c2)cc1 (configuration not stated)
active: activation [1] 255% | activation [10] 43%
inactive: outcome [2] | outcome [3] | outcome [4] | outcome [5] | outcome [6] | outcome [7] | outcome [8] | outcome [9] | outcome [11] | outcome [12] | outcome [13] | outcome [14] | outcome [15] | outcome [16]

CNC[C@H](Cc1ccccc1)NC[C@@H](Cc1cccc2ccccc12)NCCc1ccc(C)cc1
active: activation [1] 228% | activation [12] 68.3% | activation [15] 37.9%
inactive: outcome [2] | outcome [3] | outcome [4] | outcome [5] | outcome [6] | outcome [7] | outcome [8] | outcome [9] | outcome [10] | outcome [11] | outcome [13] | outcome [14] | outcome [16]

Cc1ccc(NC(=O)CNCC(c2ccccc2)N(C)C)cc1F (configuration not stated)
active: activation [1] 95% | activation [10] 44%
inactive: outcome [2] | outcome [3] | outcome [4] | outcome [5] | outcome [6] | outcome [7] | outcome [8] | outcome [9] | outcome [11] | outcome [12] | outcome [13] | outcome [14] | outcome [15] | outcome [16]

OCC1(CCc2ccccc2)CCN(Cc2cccn2-c2cccnc2)CC1
active: activation [1] 56% | activation [10] 55%
inactive: outcome [2] | outcome [3] | outcome [4] | outcome [5] | outcome [6] | outcome [7] | outcome [8] | outcome [9] | outcome [11] | outcome [12] | outcome [13] | outcome [14] | outcome [15] | outcome [16]

CC1CC(C)CN(CCCNC(=O)c2ccc3c(c2)N(Cc2ccccc2)C(=O)c2ccccc2S3=O)C1 (configuration not stated)
active: activation [1] 106% | activation [2] 54% | activation [12] 23.8%
inactive: outcome [3] | outcome [4] | outcome [5] | outcome [6] | outcome [7] | outcome [8] | outcome [9] | outcome [10] | outcome [11] | outcome [13] | outcome [14] | outcome [15] | outcome [16]

CN1CCN(Cc2nc3c(c(=O)[nH]c(=O)n3C)n2Cc2c(F)cccc2Cl)CC1
inactive: outcome [4] | outcome [5] | outcome [6] | outcome [7] | outcome [8] | outcome [9] | outcome [11] | outcome [13] | outcome [15] | outcome [16]
active: activation [1] 135% | activation [2] 80% | potentiation [3] 11% | activation [10] 30% | activation [12] 17.9% | potentiation [14] 36.3%

COc1ccc(-c2nc(CSCC(=O)NC3CCN(Cc4ccccc4)CC3)c(C)o2)cc1OC
inactive: outcome [2] | outcome [3] | outcome [4] | outcome [5] | outcome [6] | outcome [7] | outcome [8] | outcome [9] | outcome [11] | outcome [13] | outcome [14] | outcome [15] | outcome [16]
active: activation [1] 107% | activation [10] 99.5% | activation [12] 23.1%

CC(C)(C)C(=O)/C=c1\s/c(=C\c2ccc(-c3ccc([N+](=O)[O-])cc3)o2)c(=O)n1CC(=O)NC(N)=O
active: activation [1] 63% | potentiation [4] 36% | activation [10] 534% | potentiation, percent of control [11] 436% | activation [12] 30% | potentiation [14] 14% | activation [15] 68.5% | activation [16] 1220%
inactive: outcome [2] | outcome [3] | outcome [5] | outcome [6] | outcome [7] | outcome [8] | outcome [9] | outcome [13]

Cc1ccc(OCC(=O)N(C)CCc2ccccn2)cc1
active: activation [1] 133% | activation [12] 45.5%
inactive: outcome [2] | outcome [3] | outcome [4] | outcome [5] | outcome [6] | outcome [7] | outcome [8] | outcome [9] | outcome [10] | outcome [11] | outcome [13] | outcome [14] | outcome [15] | outcome [16]

O=C(CC1C(=O)NCCN1Cc1ccc(-c2ccccc2)cc1)NCCc1ccccn1 (configuration not stated)
inactive: outcome [2] | outcome [3] | outcome [4] | outcome [5] | outcome [6] | outcome [7] | outcome [8] | outcome [9] | outcome [10] | outcome [11] | outcome [13] | outcome [14] | outcome [15] | outcome [16]
active: activation [1] 142% | activation [12] 34%
